# Screening results deposited in PubChem by several laboratories.
# In the library only some 1.6% were active in any assay of this set; here they are far more common.
# Rev-erbA mod: Rev-erb alpha (human) modulation; P20393; Rev-erbα–FITC-DNA binding, fluorescence polarization, 90 min; activity, % at 10 µM; actives 0.79% (n = 370,000);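 active means activity above about 14%, limit read from the data; passing the limit was not always enough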;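 further: 0% = DMSO wells with 35 nM protein and 100% = DMSO wells with 750 nM protein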
# PG9 Ab binder: PG9 antibody binding by small molecule. AID 624416. actives 0.43% (n = 360,000). TR-FRET gp120-PG9 antibody binding. inhibition, % at 6.7 µM; in the data active means inhibition above about 8.5%
# NPR1 activator: GC-A (human) enzyme activation; HEK293 GC-A cells, cGMP TR-FRET, EC30 ANP; 0% at EC30 ANP, 100% saturating ANP; activation, % at 10 µM; actives 0.14% (n = 370,000); P16066; in the data active means activation above about 40%
# V-ATPase pHluor: alters yeast V-ATPase proton transport; S. cerevisiae, pHLuorin cytosolic pH fluorescence; response, % at 10 µM; actives 0.37% (n = 350,000); AID 504577; in the data active means response mostly above about 7.3%, no sharp cut-off; inactive means mostly below about 5.4%; further: actives read high
# NPR2 activator: GC-B (human) receptor activation; activation, % at 10 µM; P20594; actives 0.11% (n = 370,000); HEK293-GC-B cells, CNP EC30, cGMP TR-FRET; 0% at EC30 CNP, 100% saturating CNP;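 active means activation at 10 µM reaching about 35% in either raw or pattern-adjusted values, limit read from the data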
# PG9 binder conf: PG9 antibody binding, confirmed; shares compounds with PG9 Ab binder; TR-FRET PG9 antibody binding, biochemical; inhibition, % at 6.7 µM; actives 90% (n = 1,500); in the data active means inhibition above about 9%
# PGV04 Ab binding: counter-screen for PG9 binders: binding control antibody PGV04; shares compounds with PG9 Ab binder; TR-FRET PGV04 antibody-gp120 binding, biochemical; inhibition, % at 6.7 µM; actives 95% (n = 1,500); AID 651604; in the data active means inhibition above about 9.5%
# The depositor's hits bear a star; x = no result given.
SMILES,Rev-erbA mod,PG9 Ab binder,NPR1 activator,V-ATPase pHluor,NPR2 activator,PG9 binder conf,PGV04 Ab binding
CCOc1ccc(Nc2nc3c(C)cccc3cc2C#N)cc1,10,12*,-4,-8,-4,15*,26*
Cc1ccccc1NC(=O)Nc1nc2ccc(S(C)(=O)=O)cc2s1,6,11*,0,3,-3,12*,28*
C[C@@H]1COc2cc(Br)ccc2S(=O)(=O)N1Cc1cn(CC2CCCCC2)nn1,0,x,-5,x,-3,x,x
Cc1ccc(NC(=O)Cn2cc(S(=O)(=O)c3ccc(F)cc3)c(=O)c3cc(F)ccc32)cc1,10,24*,0,-2,8,38*,44*
Cc1cc(OC(=O)c2cc(Cl)ccc2Cl)c([N+](=O)[O-])c(=O)[nH]1,4,30*,0,2,3,7,11*
CCOC(=O)c1sc2nccc(N(C)C)c2c1N=CNOCc1c(F)cccc1Cl,1,10*,-12,-4,-17,18*,25*
O=C(NCCC1=CCCCC1)C1CCCN(S(=O)(=O)c2cccnc2)C1 (stereo unspecified),1,-1,3,-2,0,x,x
N#CCCn1cc(C=C(C#N)C#N)c(-c2ccc(Cl)cc2)n1,-2,0,4,2,2,x,x
COC(=O)c1ccc(CNC(=O)COC(=O)c2ccc(N(C)C)cc2)cc1,13,26*,-4,0,-2,24*,39*
O=c1[nH]c2cc(O)ccc2c2ccccc12,-3,37*,4,x,1,38*,47*
Cc1onc(-c2c(F)cccc2Cl)c1C(=O)Nc1nnc(-c2ccccc2)s1,-1,9.6*,1,x,-4,15*,23*
CCCCCCCCNC(=O)C1CSCCS(=O)(=O)N1Cc1ccccc1 (stereo unspecified),1,x,-3,x,1,x,x
CCOCCCn1c(SCC(=O)Nc2ccc(OC)cc2)nc2ccccc2c1=O,4,48*,-8,-2,1,48*,55*
NS(=O)(=O)c1c(Sc2ccccc2C(=O)O)ccc2ccccc12,-3,15*,11,1,-7,15*,20*
C[C@H](CO)N1C[C@H](C)[C@@H](CN(C)Cc2ccccc2)Oc2c(NS(=O)(=O)c3ccc(F)cc3)cccc2C1=O,-5,11*,1,2,2,31*,47*
CC(=O)c1cc(-c2ccc(-c3ccccc3)c(F)c2)c(=O)n2c1CCC2,-2,x,7,x,-3,x,x
Cc1cc(N2C(=O)C(O)=C(C(=O)c3ccc(C)o3)C2c2cccc(Cl)c2)no1 (stereo unspecified),-2,8.7*,-2,-1,-3,17*,24*
O=C(O)c1cc(-c2cccs2)nc2ccc(Br)cc12,6,40*,27,-2,2,54*,77*
CC(C)c1ccc(OCC(=O)NC(=S)Nc2ccc3c4c(cccc24)CC3)cc1,7,11*,19,-4,10,11*,12*
Cc1ccc(C)c(Cn2c(=O)n(CCCC(=O)NCc3ccco3)c(=O)c3ccccc32)c1,4,-1,-13,1,-8,x,x
O=C(Nc1nccs1)c1ccc(COc2ccccc2)o1,8,9.3*,3,5,3,13*,20*
COC(=O)c1c(C)[nH]c(C(=O)/C=C/c2ccccc2)c1C,-3,0,-2,-3,-3,x,x
COc1ccccc1CNC(=O)COC(=O)c1ccco1,-8,-1,0,2,5,x,x
Cc1nc(N2CCN(c3ccccn3)CC2)c2c(C)c(C(=O)Nc3ccc(Cl)cc3)sc2n1,11,0,3,-2,5,x,x
Cc1ccc(CNC(=O)CSc2nc(C)cc(C)c2C#N)cc1,14,58*,1,2,1,39*,45*
SMILES,Rev-erbA mod,PG9 Ab binder,NPR1 activator,V-ATPase pHluor,NPR2 activator,PG9 binder conf,PGV04 Ab binding
O=C(O)c1cc(-c2cccnc2)nc2ccc(Br)cc12,-5,44*,37,6,8,56*,69*
O=S(=O)(N[C@@H]1CCCC[C@H]1N1CCOCC1)c1ccc(Cl)cc1,-1,x,-1,x,-4,x,x
O=S(=O)(c1ccccc1Br)N(Cc1cn(Cc2ccccc2)nn1)C1CC1,-11,x,1,x,6,x,x
CCC(=O)Nc1nnc(-c2cccs2)s1,-4,-1,-2,-6,-1,x,x
C=CCN1C=C2C(=O)C(C)(OC(=O)c3ccc(OC)cc3)C(=O)C(c3ccco3)=C2C=C1CCCC (stereo unspecified),-4,9.7*,4,-1,3,16*,20*
O=C1CCC[C@H]2C[C@H](NCc3ccc(F)cc3F)CC[C@]23CCCN13,-3,x,-1,x,0,x,x
COc1ccc2cc(Br)ccc2c1CC(=O)NC(C)C,-4,11*,-17,2,-8,12*,16*
CC1=CS/C(=C(/C#N)C(=O)NCc2ccco2)N1c1ccccc1,-8,3,2,1,10,x,x
COc1ccc(-n2c(COc3ccc(Cl)cc3)nnc2SCC(=O)Nc2ccc3c(c2)OCO3)cc1,-8,x,-11,x,-3,x,x
O=C(NCc1ccccc1)NC1(C(=O)N2CCN(c3ncccn3)CC2)CCCCC1,-2,0,-2,-2,3,x,x
CSc1nc(-c2ccccc2)c(C#N)c(=O)[nH]1,1,15*,8,-1,7,22*,35*
Cc1ccccc1CN1CCCCC(NC(=O)Nc2ccccc2-c2ccccc2)C1=O (stereo unspecified),2,x,-1,x,-5,x,x
NS(=O)(=O)c1ccc2nc(NC(=O)c3ccc4ncsc4c3)sc2c1,x,x,x,3,x,x,x
c1ccc(CNc2ncnc3scc(-c4cccs4)c23)nc1,5,-2,-2,3,-2,x,x
O=C(NCCc1nc2ccccc2n1CCOc1ccc2cccnc2c1)C1CCCCC1,-7,x,-3,x,-6,x,x
CCC(Sc1nc(-c2ccccc2)c(C#N)c(=O)[nH]1)C(=O)Nc1cc(C)on1 (stereo unspecified),-1,28*,8,-2,1,36*,45*
Cc1cc(N2C(=O)C(O)=C(C(=O)c3cc4ccccc4o3)C2c2ccc(Br)cc2)no1 (stereo unspecified),-2,12*,9,-9,3,32*,45*
C[C@@H](O)[C@H]1C(=O)N2C(C(=O)O)=C(SC3Cn4cnc[n+]4C3)[C@H](C)[C@H]12 (stereo partly specified),-3,x,x,x,x,x,x
Cc1ccc(S(=O)(=O)N2CCC(c3nc4ccccc4o3)CC2)s1,-6,x,-2,x,-7,x,x
COC(=O)CC[C@H](/C=C/C(=O)OC(C)(C)C)Sc1ccc(C(C)(C)C)cc1,7,x,-2,x,5,x,x
